Source: the OligoGym collection

target: SLC34A1; assay: pooled miR-30 sensor sort-seq; sequence = guide strand; settings: shRNA
Also: reference of the scale not given here.

**Q.** How did the sensor-assay potency score (higher = more potent) turn out when TTCAGGGAGTGCATCCAGCGAG was run?
**A.** The sensor-assay potency score (higher = more potent) was -0.619.

**Q.** TAGAGGACGGCAAACCAGCGGT was tested. Which sensor-assay potency score (higher = more potent) did it give?
**A.** Its sensor-assay potency score (higher = more potent) is -0.623.

**Q.** How did the sensor-assay potency score (higher = more potent) turn out when TCTGTGATGATCTTGAGCAGGT was run?
**A.** The sensor-assay potency score (higher = more potent) was 0.374.

**Q.** TTGATGAGCACCACGAAGGCCA was tested. Which sensor-assay potency score (higher = more potent) did it give?
**A.** Its sensor-assay potency score (higher = more potent) is -0.0356.

**Q.** Which sensor-assay potency score (higher = more potent) does the source give for TTAAAGCAGTCATGCACCGTGG here?
**A.** Its sensor-assay potency score (higher = more potent) is -0.651.

**Q.** TTGACTAGGAGGATGAGGCAGG was tested. Which sensor-assay potency score (higher = more potent) did it give?
**A.** Its sensor-assay potency score (higher = more potent) is 0.548.

**Q.** With TTGAGCATCTTGACTAGGAGGA as the sequence, how does the sensor-assay potency score (higher = more potent) read?
**A.** The sensor-assay potency score (higher = more potent) was 0.961.

**Q.** For TCCGTATTGATGACCTTCTGGA, which sensor-assay potency score (higher = more potent) is on record?
**A.** The sensor-assay potency score (higher = more potent) was -0.714.

target: SLC35D2; assay: as above; settings: shRNA

**Q.** For TTAACTAATTTTATTAGACTAA, which sensor-assay potency score (higher = more potent) is on record?
**A.** Its sensor-assay potency score (higher = more potent) is -1.13.

**Q.** How did the sensor-assay potency score (higher = more potent) turn out when TAAACTGAAACAACTGGCCCTT was run?
**A.** Its sensor-assay potency score (higher = more potent) is 0.105.

**Q.** With TAATAGCTGCACAGAACCGTGG as the sequence, how does the sensor-assay potency score (higher = more potent) read?
**A.** Its sensor-assay potency score (higher = more potent) is -0.868.

**Q.** How did the sensor-assay potency score (higher = more potent) turn out when TTACTTGTGCTTGATAATCCAC was run?
**A.** Its sensor-assay potency score (higher = more potent) is -0.229.

**Q.** With TTAGCTTGGACACATATAGTAT as the sequence, how does the sensor-assay potency score (higher = more potent) read?
**A.** The sensor-assay potency score (higher = more potent) was -0.569.

**Q.** Which sensor-assay potency score (higher = more potent) does the source give for TAGACTAAAGACATGTCTGTTT here?
**A.** The sensor-assay potency score (higher = more potent) was -0.123.

**Q.** With TTGTGCTTGATAATCCACTTAT as the sequence, how does the sensor-assay potency score (higher = more potent) read?
**A.** The sensor-assay potency score (higher = more potent) was -0.388.

**Q.** For TATAGTATCATTATGGTGGCTG, which sensor-assay potency score (higher = more potent) is on record?
**A.** The sensor-assay potency score (higher = more potent) was 0.443.

**Q.** Which sensor-assay potency score (higher = more potent) does the source give for TAGGATAAACACAACATTCTTC here?
**A.** Its sensor-assay potency score (higher = more potent) is 0.0517.

**Q.** For TTTCTTATCAAAATCAGGGAAG, which sensor-assay potency score (higher = more potent) is on record?
**A.** Its sensor-assay potency score (higher = more potent) is -0.741.

**Q.** Which sensor-assay potency score (higher = more potent) does the source give for TACATTTCTTGAGACTGCCATT here?
**A.** Its sensor-assay potency score (higher = more potent) is -1.38.

**Q.** Which sensor-assay potency score (higher = more potent) does the source give for TAGCTGCACAGAACCGTGGAGT here?
**A.** The sensor-assay potency score (higher = more potent) was -0.729.

target: SLC38A11; assay: as above; settings: shRNA

**Q.** How did the sensor-assay potency score (higher = more potent) turn out when TAATTTTCAAATAAGTCCCCTT was run?
**A.** Its sensor-assay potency score (higher = more potent) is 0.231.

**Q.** With TAAACCTGTAGAGATGAGGGAG as the sequence, how does the sensor-assay potency score (higher = more potent) read?
**A.** The sensor-assay potency score (higher = more potent) was 0.481.

**Q.** With TCTGCTGAACATGAGACTCTGA as the sequence, how does the sensor-assay potency score (higher = more potent) read?
**A.** The sensor-assay potency score (higher = more potent) was 0.182.

**Q.** For TACAACAATGTGGAAAACCGAT, which sensor-assay potency score (higher = more potent) is on record?
**A.** Its sensor-assay potency score (higher = more potent) is -0.853.

**Q.** TTAAAGTAGAAAGTTGTGTTGT was tested. Which sensor-assay potency score (higher = more potent) did it give?
**A.** Its sensor-assay potency score (higher = more potent) is 0.823.

**Q.** With TTCTAGAGAACTGTAAACTAAG as the sequence, how does the sensor-assay potency score (higher = more potent) read?
**A.** Its sensor-assay potency score (higher = more potent) is -0.917.

**Q.** TTGAGTATTTGTAATAGCCATG was tested. Which sensor-assay potency score (higher = more potent) did it give?
**A.** The sensor-assay potency score (higher = more potent) was -1.21.

**Q.** Which sensor-assay potency score (higher = more potent) does the source give for TTGAGTTCTAGAACTATCCCGA here?
**A.** Its sensor-assay potency score (higher = more potent) is 0.433.

**Q.** For TTTATCAATAAAACAAGGGAAA, which sensor-assay potency score (higher = more potent) is on record?
**A.** Its sensor-assay potency score (higher = more potent) is -1.2.

**Q.** How did the sensor-assay potency score (higher = more potent) turn out when TTGTGTTGTCTGCTGAACATGA was run?
**A.** Its sensor-assay potency score (higher = more potent) is -0.294.

**Q.** Which sensor-assay potency score (higher = more potent) does the source give for TTTTATTGACCAAAGACTGGTA here?
**A.** Its sensor-assay potency score (higher = more potent) is -0.145.

**Q.** With TCAAGTATCCACATGTAGCAAA as the sequence, how does the sensor-assay potency score (higher = more potent) read?
**A.** The sensor-assay potency score (higher = more potent) was -0.803.

target: SLC39A12; assay: as above; settings: shRNA

**Q.** With TAGAAATATCTCCACCAGCTGC as the sequence, how does the sensor-assay potency score (higher = more potent) read?
**A.** The sensor-assay potency score (higher = more potent) was -1.07.

**Q.** With TTGTCCCAGACAAACACCCTGG as the sequence, how does the sensor-assay potency score (higher = more potent) read?
**A.** Its sensor-assay potency score (higher = more potent) is -0.6.

**Q.** With TATTCTGTAAAGTAGTCTGGGG as the sequence, how does the sensor-assay potency score (higher = more potent) read?
**A.** The sensor-assay potency score (higher = more potent) was -0.404.

**Q.** For TTGCAGTTGATTTTACTCCAAC, which sensor-assay potency score (higher = more potent) is on record?
**A.** The sensor-assay potency score (higher = more potent) was -1.11.

**Q.** With TGACACAAGATAGCAATCGTAG as the sequence, how does the sensor-assay potency score (higher = more potent) read?
**A.** The sensor-assay potency score (higher = more potent) was -0.876.

**Q.** TGAAGAACAGATCTCTTCCTGA was tested. Which sensor-assay potency score (higher = more potent) did it give?
**A.** Its sensor-assay potency score (higher = more potent) is 0.419.

**Q.** With TTTATTACTCATGTTGAGCTTT as the sequence, how does the sensor-assay potency score (higher = more potent) read?
**A.** Its sensor-assay potency score (higher = more potent) is -0.0356.

**Q.** TTGTGTTTGAACATGAGTCATT was tested. Which sensor-assay potency score (higher = more potent) did it give?
**A.** Its sensor-assay potency score (higher = more potent) is -0.725.
